VDR inh: vitamin D3 receptor (human) inhibition. VDR-SRC2-3 peptide fluorescence polarization, 2 h. AID 504847. actives 0.93% (n = 400,000). Potency, µM, without a hit: max response, negative = inhibition, hits mostly inhibitors. P11473; note: % is set by controls: 0 for no effect and ±100 for the full control effect
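Signal is fluorescence polarization, reporting how far test compounds block the interaction of VDR with the SRC2-3 coregulator peptide after a 2 h room-temperature incubation.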
G9a inh: inhibitors of human histone lysine methyltransferase G9a; Q96KQ7; G9a H3K9 monomethylation, AlphaScreen, 2 h; Potency, µM (doses to about 102 µM), without a hit: at the highest dose activity, negative = inhibition, hits mostly inhibitors; actives 8.8% (n = 350,000); AID 504332; note: % is set by controls: 0 for no effect and ±100 for the full control effect; nearly all actives have a fitted effect of over 75% in size
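G9a (20 nM) was preincubated 15 min with compound, then reacted 2 h at room temperature with 500 nM biotin-H3K9 peptide and 20 µM SAM. Monomethyl-H3K9 detected by AlphaScreen using anti-H3K9me1 antibody.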
HP1b chromo inh: blocks HP1-beta chromodomain binding to methylated histone tails. AlphaScreen HP1-beta / biotin-H3K9me3 peptide binding. Potency, µM (doses to about 114 µM), without a hit: at the top dose activity change, negative = inhibition, actives largely listed as inhibitors. actives 0.56% (n = 390,000); note: nearly all actives have a fitted effect of over 70% in size
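HP1-beta protein (50 nM final) preincubated 30 min at room temperature with biotinylated H3(1-18)K9me3 peptide (50 nM) in PBS pH 7.4, 0.01% Tween-20, then compound added for 30 min. AlphaScreen streptavidin donor/nickel chelate acceptor beads (10 ug/mL final), 30 min dark, luminescence read.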
JMJD2A Tudor: JMJD2A Tudor domain (human) inhibition; AlphaScreen JMJD2A-Tudor / H3K4me3 peptide binding; Potency, µM (titrated, usually from 114 µM), for inactives: at the top dose activity change, negative = inhibition, usual class: inhibitors; actives 4.4% (n = 390,000); AID 504339; note: % is set by controls: 0 for no effect and ±100 for the full control effect; nearly all actives have a fitted effect of over 50% in size
PLK1 PBD inh: PLK1 (human) polo-box domain binding inhibition; Plk1 PBD binding of FITC phosphopeptide, fluorescence polarization; actives 2.8% (n = 360,000); AID 720504; P53350; Potency, µM, inactives show max response, negative = inhibition, usual class: inhibitors; note: series mostly up to about 57 µM; % is set by controls: 0 for no effect and ±100 for the full control effect; nearly all actives have a fitted effect of over 65% in size
BAZ2B inh: inhibitors of human BAZ2B bromodomain | Q9UIF8 | AlphaScreen BAZ2B-H3K14Ac peptide displacement | Potency, µM (doses to about 114 µM), for inactives: at the highest dose activity change, negative = inhibition, usual class: inhibitors | actives 4.4% (n = 360,000); note: % is set by controls: 0 for no effect and ±100 for the full control effect; nearly all actives have a fitted effect of over 60% in size
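Compounds, titrated to a top concentration of 110 uM, were incubated 30 min at room temperature with preformed BAZ2B/acetyl-K14 H3 peptide complex (50 nM each). Proximity signal was measured by AlphaScreen after 20 min with beads.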
* hit, by the source's call; ? = inconclusive; . = no result shown; [ ] = dose if it differs, or a comment. An excerpt weighted towards active compounds, which were near 11% of everything screened. Calls come from the whole dose curve; as a rule, active = well fitted curve in the direction sought with a large enough effect; inconclusive = small, poorly fitted or top-dose-only effect, or another doubt; inactive = no such curve, though single readings can be large; an effect the other way counts as inactive or inconclusive. Potency is the fitted concentration of half-maximal effect.

SMILES	VDR inh	G9a inh	HP1b chromo inh	JMJD2A Tudor	PLK1 PBD inh	BAZ2B inh
CC(=O)c1c(N2CCN(C)CC2)[nH]c(-c2ccccc2)nc1=S	94%	14%[0.0925 µM]	-4%	79µM*	-12%	?
COC(=O)N/N=C(\C)c1ccc(-n2ccnc2)cc1	5%	11%	44%	9%	-10%	-7%
O=C1C(=O)N(CCO)C(c2cccc(F)c2)/C1=C(\O)c1ccc(Cl)cc1 (stereo not drawn)	?	9%[0.501 µM]	33%	-23%	-6%	?
CCOc1ccc2[nH]c3c(c2c1)CNCC3	2%	71µM*	-12%	?	1%	-35%
O=C(/C=C/c1ccco1)Nc1ccccc1C(=O)Nc1cccc(C(=O)O)c1	10%	50µM*	-4%	-30%	-21%	-23%
COc1ccc(N2CCN(C3CCCCC3NS(=O)(=O)c3ccc(Cl)cc3)CC2)cc1 (stereo not drawn)	5%	.	7%	?	-6%	10µM*
COc1ccc(N=C2S/C(=C\c3ccc(OCC(=O)O)cc3)C(=O)N2CCc2c[nH]c3ccccc23)cc1	-9%	-195%[59 µM]	18µM*	8.9µM*	?	14µM*
CCN1C(=O)[C@H]2[C@@H](c3ccc(C(F)(F)F)cc3)N[C@]3(CCCN(Cc4ccc(F)cc4)C3=O)[C@H]2C1=O	.	.	.	.	-16%	.
COc1ccc2c(C)cc3nncn3c2c1	-16%	?	31%	-17%	-2%	-12%
O=[N+]([O-])c1cccc(S(=O)(=O)Nc2ccc(-c3ccc(N4CCOCC4)nn3)cc2)c1	8%	45µM*	13%	-26%	9%	-6%
N#C/C(=N/Nc1ccc(S(=O)(=O)N2CCOCC2)cc1)C(N)=O	-2%	0%	?	-35%	-19%	-21%
Cc1ccc(C)c(OCC(=O)Nc2cc(C(=O)O)cc(C(=O)O)c2)c1	5%	45µM*	1%	-23%	-5%	-7%
O=C(CCCOc1ccccc1)N1CCCCC1	-3%	-6%	19%	-16%[57.1 µM]	-4%	4%
CN1C(=O)/C(=C\c2ccc(N(C)C)cc2)OC1=S	?	77%	13%	25µM*	-10%	11%
Cc1ccc(NS(=O)(=O)c2ccccc2)c(C)c1	-14%	.	12%	50µM*	.	.
CCOc1ccc(C(=O)CSCCC(=O)O)cc1	?	32µM*	45%	-12%	-14%	.
CC(=O)c1cccc(NC(=O)C(C)N(C)CC(=O)Nc2ccc(Cl)cc2)c1 (stereo not drawn)	12%	.	21%	-15%	-6%	-12%
C=C(C)CSc1nnc([C@@H]2CCCN2)o1	0%	?	48%	50µM*	4%	50µM*
COC(=O)c1ccc(CSc2nnc(NCc3ccccc3)s2)o1	5%	50µM*	45%	0%	-11%	2%
O=C(Nc1nccs1)C1CCCN1S(=O)(=O)c1ccc(Cl)cc1 (stereo not drawn)	16%	-46%[59 µM]	22%	-13%	-4%	.
CC(C)c1ccc(N(CC(=O)O)S(=O)(=O)c2cccnc2)cc1	-20%	-5%	5%	89µM*	27µM*	9%
O=C(Nc1nnc(Cc2ccccc2)s1)C1CCN(C(=O)c2ccco2)CC1	-17%	10µM*	?	-20%	27µM*	-13%
COc1ccc(Nc2cc3n(c(=O)n2)CCc2cc(OC)c(OC)cc2-3)cc1	-16%	-31%[2.33 µM]	22%	?	3%	-36%
COc1ccc(NC(=O)CSc2nnc(NC(=O)Nc3ccc(OC)cc3)s2)cc1	-1%	?	33%	-11%	.	-18%
O=C(CC1C(=O)NCCN1Cc1cccc(Oc2ccccc2)c1)NCC1CCOCC1 (stereo not drawn)	-8%	45µM*	47%	-17%	-16%	-28%
SMILES	VDR inh	G9a inh	HP1b chromo inh	JMJD2A Tudor	PLK1 PBD inh	BAZ2B inh
Cc1ccc(N=C2SC(C(=O)Nc3ccc(OC(F)(F)F)cc3)C(N)=C2C(=O)Nc2c(C)cc(C)cc2C)cc1 (stereo not drawn)	-14%	?	-11%	-33%	-12%	-34%
CCc1ccc(NC(=O)N(Cc2c[nH]c3ccccc23)C2CCCCC2)cc1	11%	-36%[59 µM]	36%	-5%	.	.
Cc1cc(C)c2nc(-c3ccccn3)cc(C(=O)NCc3ccc(S(N)(=O)=O)cc3)c2c1	1%	1%	3%	-21%	-2%	-28%
Cc1cc(/C=C2\SC(=O)NC2=O)c(C)n1-c1ccc(N(C)C)cc1	8%	14%	2%	-16%	3%	6%
COc1ccc(CNc2cc(C)nc3ccc(OC)cc23)cc1	-21%	35µM*	3%	-26%	0%	-38%
CCOC(=O)C(NC(=O)c1ccc(OC)cc1)(N1CCCC1=O)C(F)(F)F (stereo not drawn)	4%	-10%	33%	2%	6%	-3%
CCc1cc(-c2[nH]ncc2-c2ccc([N+](=O)[O-])cc2)c(O)cc1OC	21%	50µM*	?	50µM*	-2%	40µM*
O=C(Nc1ccc2nc(-c3cccs3)c(-c3cccs3)nc2c1)N1CCCC1	1%	.	54%	-9%	.	.
Cc1cc(C)cc(Cn2c3ccc(NC(=O)NCc4ccccc4)cc3c(=O)n2C)c1	.	.	.	.	-21%	.
O=C(Cc1ccccc1)NNC(=S)NC(=O)c1cccnc1	0%	10µM*	18%	25µM*	1%	5%
COc1cc2c(cc1OC)CN(Cc1cccs1)CC2	2%	?	?	3.2µM*	-8%	-39%
Cc1cccc(OCCCC(=O)Nc2ccc(N3CCOCC3)cc2)c1	-2%	13µM*	-7%	-26%	-24%	-6%
O=C(O)c1ccc(NCc2nc3ccccc3n2Cc2ccccc2)cc1	2%	1%	39%	-9%	-3%	50µM*
O=C(Cc1cccs1)NNC(=S)NC(=O)c1ccco1	1%	11µM*	10%	-9%	-19%	14%
CC(=O)Nc1ccc(NC2=C(Cl)C(=O)c3ccccc3C2=O)cc1	-2%	-90%	14%	-10%	-7%	-5%
COc1cc(CNCc2ccccn2)ccc1OCC(=O)NC(C)(C)C	-6%	2%[59 µM]	36%	?	-10%	50µM*

Screening results: PubChem, National Center for Advancing Translational Sciences (NCATS)
